Experimental findings from PubChem BioAssay (NCATS) are described below.

Experiment [1] can be described thus: qHTS profiling of the MIPE4 collection as inhibitors of Plasmodium falciparum (3D7) proliferation (AID 743344).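 Note: scaled between DMSO vehicle wells and 0.29 µM artemisinin as full inhibition.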 Conditions: P. falciparum 3D7 in erythrocytes, SYBR Green DNA fluorescence, 72 h; at 28.5 µM unless noted. The method in brief: (§1)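 Erythrocytes infected with P. falciparum (0.3% parasitemia, 2.5% hematocrit) incubated with compounds 72 h at 37 C, 5% CO2. Lysis with saponin/Triton buffer containing SYBR Green I, overnight at room temperature in the dark; DNA fluorescence (485/535 nm) normalised to 0.29 uM artemisinin and DMSO.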

Experiment [2] in a line: qHTS profiling of the MIPE4 collection as inhibitors of Plasmodium falciparum (DD2) proliferation (Rep 2) (AID 743346). Conditions: P. falciparum Dd2 in erythrocytes, SYBR Green DNA, 72 h; at 28.5 µM unless noted. The method in brief:
as §1

A short description of experiment [3]: qHTS profiling of the MIPE4 collection as inhibitors of Plasmodium falciparum (HB3) proliferation (AID 743347).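 Note: plate controls were DMSO vehicle wells for no effect and artemisinin wells for full effect.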 Conditions: P. falciparum HB3 in erythrocytes, SYBR Green DNA, 72 h; at 28.5 µM unless noted. The method in brief:
as §1

A short description of experiment [4]: High-throughput drug toxicity screening in the BPDCN cell line Gen2.2 (AID 1224824).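 Note: cells exposed to compounds for 48 h before reading.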 Conditions: Gen2.2 BPDCN cells; at 45.8 µM (top of the series) unless noted. The method in brief:
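Gen2.2, 500 cells/well, phenol red-free RPMI/10% FBS/Pen-Strep; 48 h cpd, 37 °C/5% CO2; CTG lum, 15 min RT. Norm: DMSO = 100%, bortezomib 9.2 uM final = 0%.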

The nature of experiment [5]: High-throughput drug toxicity screening in the BPDCN cell line Cal-1 (AID 1224825). Conditions: Cal-1 BPDCN cell viability, qHTS; at 45.8 µM (top of the series) unless noted. The method in brief: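 Cal-1 cells, 500 per well in phenol-red-free RPMI with 10% FBS, exposed to compounds for 48 hours at 37C, 5% CO2. Viability read by CellTiter-Glo luminescence; percent activity normalized to DMSO (100%) and 9.2 uM bortezomib final (0%).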

Experiment [6] can be described thus: qHTS profiling of the MIPE4 collection as inhibitors of Plasmodium falciparum (DD2) proliferation (AID 743345). Conditions: P. falciparum Dd2 in erythrocytes, SYBR Green DNA, 72 h; at 28.5 µM unless noted. The method in brief: as §1

On to `NCC(=O)Nc1ccc(-n2nc(C(F)(F)F)cc2-c2ccc3c(ccc4ccccc43)c2)cc1`, for which, in experiment [1], the parasite growth, % of DMSO control was 5.62%. This compound also displayed a parasite growth, % of control (lower = inhibition) in experiment [2] of 12.2%. In experiment [3], this compound displayed a growth, % of control of 4.19%. The cell viability, % of control (lower = more cytotoxic) in experiment [4] stood at 1.18%. Also, the viability (% of control) in experiment [5] was 0.933%.
In turn, `O=C(O)C1(Cc2cccc(Nc3nccs3)n2)CCC(Oc2cccc(Cl)c2F)CC1` (configuration not stated) came in with a parasite growth remaining, % of DMSO control (lower = more inhibition) in experiment [6] of 98.3%. In experiment [2], this compound showed a parasite growth, % of control (lower = inhibition) of 59.5%. Also, the growth, % of control in experiment [3] was determined as 92%. Moreover, in experiment [4], the cell viability, % of control (lower = more cytotoxic) worked out at 88.8%. The viability (% of control) in experiment [5] worked out at 33.8%.
The compound `CCCCOc1c(C(=O)c2c(F)cc(C)cc2F)cnc2n[nH]cc12` registered a parasite growth, % of DMSO control in experiment [1] of 71.2%. Moreover, the parasite growth, % of control (lower = inhibition) in experiment [2] is 43.3%. The compound further yielded a growth, % of control in experiment [3] of 92.5%. Further, in experiment [4], the cell viability, % of control (lower = more cytotoxic) amounted to 8.67%. The viability (% of control) in experiment [5] came out at 26.5%.
As for `Cc1cc(Nc2cc(CN3CCOCC3)c3nc(C)c(Cc4ccc(Cl)cc4F)n3n2)n[nH]1`, in experiment [1], the parasite growth, % of DMSO control turned out to be 6.44%. In addition, the parasite growth, % of control (lower = inhibition) in experiment [2] came out at 12.5%. In addition, the cell viability, % of control (lower = more cytotoxic) in experiment [4] came out at 4.25%. Moreover, the viability (% of control) in experiment [5] came out at 2.99%.
Regarding `COc1cccc(Nc2c(C(N)=O)cnc3c(C)cc(S(=O)(=O)c4cccc(C(=O)N(C)C)c4)cc23)c1`, the parasite growth remaining, % of DMSO control (lower = more inhibition) in experiment [6] amounted to 90.5% [at 9.64 µM]. Also, the parasite growth, % of control (lower = inhibition) in experiment [2] worked out at 40% [at 9.64 µM]. In experiment [3], this compound returned a growth, % of control of 90% [at 9.64 µM]. Besides, the cell viability, % of control (lower = more cytotoxic) in experiment [4] turned out to be 216% [at 23.2 µM]. For the same compound, the viability (% of control) in experiment [5] turned out to be 108% [at 23.2 µM].
Compound `Nc1ncnc2c1c(-c1cccc(OCc3ccccc3)c1)cn2C1CC(CN2CCCC2)C1` (configuration not stated) displayed a parasite growth remaining, % of DMSO control (lower = more inhibition) in experiment [6] of 7.32%. Also, the parasite growth, % of control (lower = inhibition) in experiment [2] was 9.07%. Also, in experiment [4], the cell viability, % of control (lower = more cytotoxic) is 5.16%. The viability (% of control) in experiment [5] was found to be 1.43%.
`COc1cc(C)c(Sc2cnc(NC(=O)c3ccc(CNC(C)C(C)C)cc3)s2)cc1C(=O)N1CCN(C(C)=O)CC1` (configuration not stated) displayed a parasite growth remaining, % of DMSO control (lower = more inhibition) in experiment [6] of 16%. Further, the parasite growth, % of control (lower = inhibition) in experiment [2] is 18.9%. Moreover, in experiment [3], the growth, % of control amounted to 4.37%. For the same compound, the cell viability, % of control (lower = more cytotoxic) in experiment [4] was determined as 140%. Moreover, in experiment [5], the viability (% of control) worked out at 6.82%.
`Cc1cc(N2CCOCC2)cc2[nH]c(-c3c(NC[C@@H](O)c4cccc(Cl)c4)cc[nH]c3=O)nc12` registered a parasite growth, % of DMSO control in experiment [1] of 5.92%. Moreover, the parasite growth, % of control (lower = inhibition) in experiment [2] turned out to be 14%. The compound further returned a growth, % of control in experiment [3] of 3.57%. Further, the cell viability, % of control (lower = more cytotoxic) in experiment [4] was 25%. Further, the viability (% of control) in experiment [5] is 3.1%.
Taken in the same sequence, the figures for `C[C@@H]1COC(Nc2ccc3ncnc(Nc4ccc(OCc5nccs5)c(Cl)c4)c3c2)=N1` were 6%, 27.7%, 8.37%, 127% and 13%.
Consider `CC(=O)Nc1nc(C)c(-c2ccc(Cl)c(S(=O)(=O)NCCO)c2)s1`, for which, in experiment [6], the parasite growth remaining, % of DMSO control (lower = more inhibition) was 7.49%. In experiment [2], this compound returned a parasite growth, % of control (lower = inhibition) of 10%. Also, in experiment [3], the growth, % of control worked out at 2.77%. Also, the cell viability, % of control (lower = more cytotoxic) in experiment [4] came to 17.8%. In experiment [5], the viability (% of control) came to 18.7%.
`COc1cc(C(=O)NS(=O)(=O)c2ccccc2C)ccc1Cc1cn(C)c2ccc(NC(=O)OC3CCCC3)cc12`: the parasite growth, % of DMSO control in experiment [1] stood at 5.96%. The compound further came in with a parasite growth, % of control (lower = inhibition) in experiment [2] of 16.7%. For the same compound, the growth, % of control in experiment [3] came out at 7.01%. Further, in experiment [4], the cell viability, % of control (lower = more cytotoxic) is 13%. Besides, the viability (% of control) in experiment [5] amounted to 4.45%.
`Clc1cccc(-c2nnnn2Cc2cccnc2)c1Cl` came in with a parasite growth remaining, % of DMSO control (lower = more inhibition) in experiment [6] of 95.6%. Also, the parasite growth, % of control (lower = inhibition) in experiment [2] worked out at 84.8%. The cell viability, % of control (lower = more cytotoxic) in experiment [4] turned out to be 164%. Further, the viability (% of control) in experiment [5] is 95.3%.
In the case of `CCOc1ccccc1OCCNC(C)Cc1ccc(OC)c(S(N)(=O)=O)c1` (configuration not stated), the parasite growth remaining, % of DMSO control (lower = more inhibition) in experiment [6] turned out to be 84.6%. For the same compound, the parasite growth, % of control (lower = inhibition) in experiment [2] was 54.9%. Further, the growth, % of control in experiment [3] stood at 90.8%. Besides, the cell viability, % of control (lower = more cytotoxic) in experiment [4] stood at 122%. For the same compound, the viability (% of control) in experiment [5] came out at 97.4%.
`CC1COC2(CCN(c3nc(=O)c4cc(C(F)(F)F)cc([N+](=O)[O-])c4s3)CC2)O1` (configuration not stated) returned a parasite growth remaining, % of DMSO control (lower = more inhibition) in experiment [6] of 70%. This compound came in with a parasite growth, % of control (lower = inhibition) in experiment [2] of 33.5%. The growth, % of control in experiment [3] amounted to 29.9%. In addition, in experiment [4], the cell viability, % of control (lower = more cytotoxic) is 104%. Moreover, in experiment [5], the viability (% of control) was determined as 110%.
